UDG counter – blocks uracil-DNA glycosylase in AID counter-screen; FRET deamination/UDG coupled assay, UDG read, 4 h; Potency, µM (top dose mostly 115 µM), without a hit: at the top dose activity change, negative = inhibition, hits mostly inhibitors; 0.14% of 91,000 active; also: nearly all actives have a fitted effect of over 65% in size
AID inhibitor – inhibitors of human activation induced cytidine deaminase; Q9GZX7; AID deamination FRET fluorescence, UDG-coupled, 4 h; Potency, µM (titrated, usually from 115 µM), hits mostly inhibitors; 0.32% of 91,000 active; also: nearly all actives have a fitted effect of over 25% in size
Target sequence (Q9GZX7 whole entry, looked up): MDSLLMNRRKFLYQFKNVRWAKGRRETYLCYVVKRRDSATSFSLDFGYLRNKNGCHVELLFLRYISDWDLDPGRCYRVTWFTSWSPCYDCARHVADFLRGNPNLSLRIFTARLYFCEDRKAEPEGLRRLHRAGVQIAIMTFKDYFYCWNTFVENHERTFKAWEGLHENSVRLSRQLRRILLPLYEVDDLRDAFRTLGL
Numbers without * were called inactive; i = inactive; ? = inconclusive. Most compounds without a hit are left out; they make up all but 0.47% or so of the library. Calls follow the shape of the dose curve; as a rule, active = well fitted curve in the direction sought with a large enough effect; inconclusive = small, poorly fitted or top-dose-only effect, or another doubt; inactive = no such curve, though single readings can be large; an effect the other way counts as inactive or inconclusive. % is scaled to controls: 0 for no effect and ±100 for the full control effect; potency is read from the fitted curve at half-maximal effect.

SMILES	UDG counter	AID inhibitor
O=c1oc2ccccc2c(O)c1C(c1cccc(O)c1)c1c(O)c2ccccc2oc1=O	-2.8%	50.1µM*
NCC(O)c1cc(O)c(O)cc1F (stereo not drawn)	-3.9%	50.1µM*
CCc1ccc2[nH]c(C)c(CCN)c2c1	5.6%	i
COc1ccc(OC)c(C(c2c(O)c3ccccc3oc2=O)c2c(C)n(C)n(-c3ccccc3)c2=O)c1 (stereo not drawn)	-3.2%	i
COc1ccccc1-n1c(/C=C/c2ccccc2)nc2ccccc2c1=O	0.0%	i
N#Cc1ccc(NC(=O)CCC2CCCC2)cc1Cl	-5.5%	i
CCCCC/C=C\C/C=C\C/C=C\C/C=C\CCCC(=O)NCC(=O)O	7.2%	79.4µM*
CC(C)N1CCN(Cc2c[nH]c3ccccc23)CC1	?	i
Cc1cc2ccccc2n1CC(=O)NCC1(CC(=O)O)CCCCC1	3.9%	i

Assay outcomes (PubChem)
